Each structure is given as a SMILES string. This is part of a sample that, as a whole, favours compounds with a hit. Of some 79,000 tested, about 15% had one in any assay. Values without a mark were called inactive. The source made the active and inactive calls. No stated cut-off is given here; in the data, active means growth inhibition above about 70%; inactive means the rest.

33 compounds from PubChem BioAssay (NCI) can be followed below.

A short description of one experiment: NCI Yeast Anticancer Drug Screen. Data for the rad18 strain (AID 177). The note with it: S. cerevisiae rad18 mutant growth inhibition; at 1.2 µM; hits give high values. Summed up: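 Test articles were incubated with altered yeast defective in DNA damage repair. Results are given as inhibition of growth versus vehicle.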
`COc1cc([C@@H]2c3cc4c(cc3[C@@H](NC(=O)NO)[C@H]3COC(=O)[C@H]23)OCO4)cc(OC)c1O`: the growth inhibition was -2%.
For `CC1(C)CC(=O)C(/C=N/c2nc(-c3ccc(Br)cc3)cs2)=C(O)C1`, the growth inhibition is 2%.
With `CCOC(=O)/C(=C/c1cccc(Cl)c1)N(CC)CC`, the growth inhibition was 13%.
Regarding `CC(C)OC(=O)NNc1cccc(Cl)c1`, the growth inhibition was 9%.
For `CCC(=O)C1=C(O)c2cc(OC)ccc2CC1C(=O)OC` (stereo not given), the growth inhibition is -1%.
Still for that read-out and setting: as for `O=S(=O)(NC1CCCC(c2ccccc2)C1)c1ccccc1` (stereo not given), the figure is 0%; as for `COc1ccc2nc3cccc([N+](=O)[O-])c3c(NCCCCCC(=O)O)c2c1`, 96% (active); as for `CCO/C=C1\SC(=S)N(c2ccc(OCC)cc2)C1=O`, -37%.
On the same count and under the same terms, under `COC(=O)c1ccccc1N=NNc1cccc(SC)c1` stands -10%; under `CC1=NN(C(=O)c2ccccc2O)C(=O)/C1=C/c1ccco1`, 0%.
On the same count and under the same terms, as for `COc1ccccc1NC(=O)c1ccc(Cl)cc1`, the figure is 3%.
For the compound `CC(C)=CCC/C(C)=C/CN1C(=O)C=CC1=O`, the growth inhibition is 4%.
As for `O=C1CSC(c2ccccc2)N1c1ccc(-c2ccc(-n3c(-c4ccccc4)nc4ccccc4c3=O)cc2)cc1` (stereo not given), the growth inhibition is -1%.
On to `N#CC1OB(O)c2ccccc21` (stereo not given), for which the growth inhibition was -4%.
For `O=C(NCCNCCNC(=O)c1cc(-c2ccccc2)nc2ccccc12)c1cc(-c2ccccc2)nc2ccccc12`, the growth inhibition was -3%.
For the compound `Brc1ccc(B2Nc3ccccc3N2)cc1`, the growth inhibition is -2%.
Still for that read-out and setting: as for `CCOP(=O)(OCC)/C(C#N)=C/c1cccc(Oc2ccccc2)c1`, the figure is -6%.

The experiment is the same for the next values; noted with them: S. cerevisiae rad18 mutant growth inhibition; at 3.7 µM; hits give high values.
Take `CN(C)CC(CN(C)C)C(=O)/C=C/c1ccc(Cl)cc1Cl`: the growth inhibition is -3%.
Take `c1ccc2c(c1)ccn2CCc1c[nH]c2ccccc12`: the growth inhibition was -46%.
Take `Cc1ccccc1NC(=O)c1c(C)oc2c1C(=O)c1ccccc1C2=O`: the growth inhibition is -24%.
The same measure, in the same setting: under `CC(C)OC(=O)NNc1c(Cl)cc(Cl)cc1Cl` stands 15%; under `CCC(OC(C)=O)C1CC(C(C)C)CCC1C` (stereo not given), 2%.
For `O=S(=O)(c1cccc(C(F)(F)F)c1)N1c2ccccc2-n2cccc2C1c1cccnc1` (stereo not given), the growth inhibition was 7%.
`c1ccc(-c2cc(C3CO3)c3ccccc3n2)cc1` (stereo not given): the growth inhibition is 11%.
`COc1ccc(/C=C2\SC(=S)N(/C=C3\C(=O)N(c4ccccc4)N=C3C)C2=O)cc1OC`: the growth inhibition is 17%.
On to `CC1=CC(=C(c2ccc(N)c(C)c2)c2ccc(N)c(C)c2)C=CC1=N`, for which the growth inhibition is 20%.
On to `CC1C(c2ccccc2)SC(=N)N1C` (stereo not given), for which the growth inhibition is 1%.
For the compound `CC(/C=C/c1ccc([N+](=O)[O-])o1)=N/N1CC(CN2CCOCC2)OC1=O` (stereo not given), the growth inhibition was 89% (active).
On to `C=CC(C)(C)N1C(=O)C(C(C)=O)=C(O)C1Cc1c[nH]c2ccccc12` (stereo not given), for which the growth inhibition was -3%.
On the same count and under the same terms, under `O=C1c2cccc3cccc(c23)C(=O)N1CCNCCN1C(=O)c2cccc3cccc(c23)C1=O` stands -2%.
Consider `Cc1ccc([N+](=O)[O-])c2c(NCCC[N+](C)(C)[O-])c3ccccc3nc12`, for which the growth inhibition is 76% (active).
Consider `COC(=O)C(Cc1c[nH]c2ccccc12)N1CN(C)c2ccccc2C1=O` (stereo not given), for which the growth inhibition is -3%.
For `O=C(/N=N/C(=O)Oc1ccccc1)Oc1ccccc1`, the growth inhibition is -72%.
Same read-out and setting: under `COc1cc([C@@H]2c3cc4c(cc3[C@@H](NC(=O)NO)[C@H]3COC(=O)[C@H]23)OCO4)cc(OC)c1O` stands -1%; under `CC1(C)CC(=O)C(/C=N/c2nc(-c3ccc(Br)cc3)cs2)=C(O)C1`, 5%.
In the case of `CCOC(=O)/C(=C/c1cccc(Cl)c1)N(CC)CC`, the growth inhibition is 14%.
With `CC(C)OC(=O)NNc1cccc(Cl)c1`, the growth inhibition was 61%.
Turning to `CCC(=O)C1=C(O)c2cc(OC)ccc2CC1C(=O)OC` (stereo not given), the growth inhibition was -3%.
With `O=S(=O)(NC1CCCC(c2ccccc2)C1)c1ccccc1` (stereo not given), the growth inhibition was -2%.
Same read-out and setting: under `COc1ccc2nc3cccc([N+](=O)[O-])c3c(NCCCCCC(=O)O)c2c1` stands 96% (active); under `CCO/C=C1\SC(=S)N(c2ccc(OCC)cc2)C1=O`, -31%; under `COC(=O)c1ccccc1N=NNc1cccc(SC)c1`, -13%.
Still for that read-out and setting: as for `CC1=NN(C(=O)c2ccccc2O)C(=O)/C1=C/c1ccco1`, the figure is 17%; as for `COc1ccccc1NC(=O)c1ccc(Cl)cc1`, 3%; as for `CC(C)=CCC/C(C)=C/CN1C(=O)C=CC1=O`, 32%.
In the case of `O=C1CSC(c2ccccc2)N1c1ccc(-c2ccc(-n3c(-c4ccccc4)nc4ccccc4c3=O)cc2)cc1` (stereo not given), the growth inhibition is 2%.
Regarding `N#CC1OB(O)c2ccccc21` (stereo not given), the growth inhibition was -1%.
With `O=C(NCCNCCNC(=O)c1cc(-c2ccccc2)nc2ccccc12)c1cc(-c2ccccc2)nc2ccccc12`, the growth inhibition is -4%.
For `Brc1ccc(B2Nc3ccccc3N2)cc1`, the growth inhibition was 1%.
As for `CCOP(=O)(OCC)/C(C#N)=C/c1cccc(Oc2ccccc2)c1`, the growth inhibition is -16%.
